Source: PubChem BioAssay (Tox21)
Results filed as inconclusive are left out. Active and inactive are the calls of the source. Unless noted, calls follow the shape of the dose curve; as a rule, active = well fitted curve in the direction sought with a large enough effect in the repeat runs; inconclusive = weak or mixed curves; inactive = no such curve, though single readings can be large; an effect the other way counts as inactive or inconclusive.

Legend:
[1] = qHTS assay to identify small molecule antagonists of the estrogen related receptor (ERR) signaling pathway - cell viability counter screen (AID 1224818);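 also: viability measured after 17.5 h of compound exposure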
In short: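 ERR reporter cells plated 6 h at 37 C/5% CO2, then compounds in DMSO pin-transferred and incubated 17.5 h at 37 C. Viability read as CellTiter-Fluor fluorescence after 30 min at 37 C.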

[2] = qHTS assay to identify small molecule agonists of the estrogen related receptor (ERR) signaling pathway (AID 1224820)
In short: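 ERR reporter cells (NTP line) plated 2,000/well, incubated 6 h at 37 C/5% CO2, then pinned with compounds in DMSO and held 18 h at 37 C. One-Glo added; luminescence read after 30 min at room temperature.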

[3] = qHTS assay to identify small molecule antagonists of the estrogen related receptor signaling pathway with the pleiotropic PPARgamma coactivator (PGC) cell viability counter screen (AID 1224822)
In short: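 PGC/ERR cells were seeded at 2,000 cells/well, rested 6 h at 37 C/5% CO2, then given compounds in DMSO by pin tool and incubated 17.5 h at 37 C. Viability came from CellTiter-Fluor fluorescence after 30 min.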

[4] = qHTS assay to identify small molecule agonists of the estrogen related receptor signaling pathway with the pleiotropic PPARgamma coactivator (PGC) (AID 1224823)
In short: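 PGC/ERR reporter cells were seeded, rested 6 h at 37 C/5% CO2, then exposed to compounds in DMSO by pin transfer for 18 h at 37 C. Luciferase activity was read as luminescence after One-Glo reagent and 30 min at room temperature.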

[5] = test system: estrogen-related receptor alpha (ERRalpha) with PGC-1alpha coactivator, human; assay: qHTS assay to identify small molecule antagonists of the estrogen related receptor signaling pathway with the pleiotropic PPARgamma coactivator (PGC) (AID 1224821; calls by dose curve; also: nearly all actives have a fitted effect of over 50% in size)
In short: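 Cells engineered for PGC/ERR signalling (line from NTP) were plated 6 h at 37 C/5% CO2, then exposed to DMSO-dissolved compound for 18 h at 37 C. Luciferase activity was read by One-Glo luminescence after 30 min at room temperature.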

Measured: Potency
Potency is read from the fitted curve at half-maximal effect.

c1ccc(C(NCCNC(c2ccccc2)c2ccccc2)c2ccccc2)cc1
not listed: [5]
inactive: all other assays above

NS(=O)(=O)c1ccc(-n2nc(C(F)(F)F)cc2-c2ccc(Cl)cc2)cc1
not listed: [3]
inactive: all other assays above

CCCCCC(O)CCCC(=O)O (centres undefined)
inactive: all assays above

COC(=O)c1c(C)[nH]c(C)c1C(=O)c1ccccc1Cc1ccccc1
not listed: [5]
inactive: all other assays above

O=C1C2C=CC=CC2=NC(=S)N1CCN1CCC(=C(c2ccc(F)cc2)c2ccc(F)cc2)CC1 (centres undefined)
active: [5] 25.6 µM
inactive: [1] | [2] | [4]

CCCCCCCCCCC/C=C\C(C)(C)/C=C\CCCC(=O)O
inactive: all assays above

N=C(N)c1ccc(N)cc1
not listed: [5]
inactive: all other assays above

Cc1nn(-c2ccccc2)c(C)c1/C=N/N1CCN(Cc2ccccc2)CC1
inactive: all assays above

COC(=O)[C@H](NC(=O)c1cc(-c2ccccc2)nc2ccccc12)c1ccccc1
inactive: all assays above

O=c1cc(O)cc(/C=C/c2ccc(O)c(O)c2)o1
not listed: [5]
inactive: all other assays above

Cn1cc(C(F)(F)F)nc1-c1ccc(OCC(O)CNCCOc2ccc(O)c(C(N)=O)c2)cc1 (centres undefined)
not listed: [5]
inactive: all other assays above

O=C(Nc1ccc2c(c1)CCN(Cc1ncn[nH]1)C2)c1ccccc1-c1ccc(C(F)(F)F)cc1
not listed: [5]
inactive: all other assays above

COc1cc2nc(N3CCCN(C)CC3)nc(NC3CCN(Cc4ccccc4)CC3)c2cc1OC
inactive: [2] | [4]
active: [1] 24.6 µM | [5] 28.7 µM | [3] 10.6 µM

OC[C@H]1O[C@@H](n2cnc3cncnc32)[C@H](O)[C@@H]1O
active: [5] 15 µM
inactive: all other assays above

CC(C)(C)c1ccc(/C=C/C(=O)Nc2ccc3c(c2)OCCO3)cc1
inactive: all assays above

O=C(O)c1ccccc1Nc1cccc(OCc2ccc3ccccc3n2)c1
inactive: all assays above

CNC(=O)[C@H]1O[C@@H](n2cnc3c(NCc4cccc(I)c4)ncnc32)[C@H](O)C1O (some centres undefined)
active: [4] 0.944 µM
inactive: all other assays above

O=c1cc(N2CCOCC2)oc2c(-c3ccccc3)cccc12
not listed: [5]
inactive: all other assays above

Nc1nc2ccc(Cl)cc2c2nc(-c3ccco3)nn12
inactive: all assays above

C[C@@]1(C2CCCC2)Cc2cc(OCC(=O)O)c(Cl)c(Cl)c2C1=O
not listed: [5]
inactive: all other assays above

C[C@@H]1C(=O)NC2=Nc3cccc(Cl)c3CN21
not listed: [3]
inactive: all other assays above

Nc1ncnc2c1ncn2[C@@H]1O[C@H](CO)C(O)[C@H]1O (some centres undefined)
inactive: [1] | [3]

O=c1ccc2c(OCCCCc3ccccc3)c3ccoc3cc2o1
inactive: [1] | [2] | [4]

Cc1cc(NC(=O)Nc2ccc3c(ccn3C)c2)sn1
inactive: [1] | [5] | [3]

CC(C)NC[C@H](O)COc1ccc(CC(N)=O)cc1
inactive: [1] | [3]

CC1CCN(CC[C@H]2CCCN2S(=O)(=O)c2cccc(O)c2)CC1
not listed: [2]
inactive: all other assays above

CC1CC2C3CCC4=CC(=O)C=C[C@]4(C)[C@@]3(F)[C@@H](O)C[C@]2(C)[C@@]1(O)C(=O)CO (some centres undefined)
inactive: [1] | [3]

O=C(O)C1=CCNCC1
inactive: [1] | [2] | [4]

COc1cccc(-c2cc(=O)c3ccccc3o2)c1N
active: [2] 1.96 µM | [4] 1.88 µM
inactive: [1] | [3]

COc1cc([C@@H]2c3cc4c(cc3[C@H](O)C3COC(=O)[C@@H]32)OCO4)cc(OC)c1OC (some centres undefined)
inactive: [1] | [3]
